# Measured values reported in PubChem BioAssay (Tox21).
# Activity calls are given as the source filed them. A call without a number means that no potency is given here. The call rests on the fitted dose curve.
# Biological target: Muscarinic acetylcholine receptor M1 (Homo sapiens) (UniProt P11229)
# Experiment: Cholinergic receptor muscarinic 1 (CHRM1) small molecule agonists, cell-based qHTS assay (AID 1963589); further: nearly all actives have a fitted effect of over 35% in size
# Conditions: CHRM1-CHO cells, agonist mode, calcium flux fluorescence; series mostly up to 76.8 µM
# How it was run: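 Cells were plated and incubated 18 h at 37 C/5% CO2, loaded with calcium dye for 1 h at 37 C, then treated with compounds in DMSO. Fluorescence was recorded kinetically at 1 sec intervals.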
# Sequence of Muscarinic acetylcholine receptor M1 (Homo sapiens) (P11229 whole entry, looked up): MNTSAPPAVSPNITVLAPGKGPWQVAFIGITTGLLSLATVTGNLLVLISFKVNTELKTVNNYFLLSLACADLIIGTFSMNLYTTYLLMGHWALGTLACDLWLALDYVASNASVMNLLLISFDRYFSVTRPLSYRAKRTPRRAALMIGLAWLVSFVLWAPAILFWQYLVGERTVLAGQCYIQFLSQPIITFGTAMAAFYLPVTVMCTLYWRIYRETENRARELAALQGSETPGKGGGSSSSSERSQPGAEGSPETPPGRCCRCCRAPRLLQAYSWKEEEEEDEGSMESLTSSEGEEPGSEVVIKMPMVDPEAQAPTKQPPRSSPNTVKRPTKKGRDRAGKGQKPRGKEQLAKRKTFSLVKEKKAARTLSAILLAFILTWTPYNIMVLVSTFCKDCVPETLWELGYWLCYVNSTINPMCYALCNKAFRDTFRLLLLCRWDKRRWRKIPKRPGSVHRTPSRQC
row,SMILES,Potency
1,C=CC[C@]1(O)CC[C@H]2[C@@H]3CCC4=CC(=O)CCC4=C3C=C[C@@]21C,inactive
2,NP(N)(=O)NC(=O)c1ccc(F)cc1,inactive
3,COc1ccc(C(=O)c2c(C)n(CCN3CCOCC3)c3ccccc23)cc1,inactive
4,CCOC(=O)COc1ccc(Cl)cc1Cl,inactive
5,CCOc1cccc(C2(N3CCN(c4ccccc4)CC3)CCC(C)CC2)c1 (stereo not given),inactive
6,COP(=O)(OC)Oc1ccc([N+](=O)[O-])cc1,inactive
7,COC(=O)N(C(=O)N1COC2(C(=O)OC)Cc3cc(Cl)ccc3C2=N1)c1ccc(OC(F)(F)F)cc1 (stereo not given),inactive
8,CC(Cc1ccccc1)NCCn1cnc2c1c(=O)n(C)c(=O)n2C (stereo not given),inactive
9,Cc1cccc(OP(=O)(Oc2cccc(C)c2)Oc2cccc(C)c2)c1,inactive
10,Oc1ccc2ccc3cccc4ccc1c2c34,inactive
11,ClCc1cccc(Cl)c1,inactive
12,COP(=S)(OC)Oc1c(Cl)cc(C)cc1Cl,inactive
13,CCOP(=S)(OCC)SCS(=O)(=O)CC,inactive
14,CCN1CCC2(CC1)COc1cc3c(cc12)N(C(=O)c1ccc(-c2ccc(-c4nnc(C)o4)cc2C)cc1)CC3,inactive
15,CN(C)CCc1c[nH]c2cccc(O)c12,inactive
16,COP(N)(=S)Oc1ccccc1C(=O)OC(C)C (stereo not given),inactive
17,N#Cc1c(-c2ccc(Cl)cc2)[nH]c(C(F)(F)F)c1Br,inactive
18,CNP(=O)(OC)Oc1ccc(C(C)(C)C)cc1Cl (stereo not given),inactive
19,Cc1cccc2sc3nncn3c12,inactive
20,CC1(C)CN=C(NN=C(/C=C/c2ccc(C(F)(F)F)cc2)/C=C/c2ccc(C(F)(F)F)cc2)NC1,inactive
